Measurements reported in PubChem BioAssay AID589 (National Center for Advancing Translational Sciences (NCATS), 2007).
Screen size: about 59,000 compounds; about 6,200 (11%) were called active. Not shown: some 9% with an inconclusive outcome. This is one part of a sample in which actives are shown more often than they occur. No stated cut-off is given here; in the data, active means max dye-equivalent concentration above about 10 nM; inconclusive means mostly about 1.1 nM to 9.6 nM; inactive means weaker than that. The source holds several records for some structures; these can differ, active in one and inactive in another.

Experiment: qHTS Assay for Spectroscopic Profiling in 4-MU Spectral Region
Conditions: compound autofluorescence, 340/450 nm, 4-MU equivalents; hits give high values
Outline: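 Compounds in 100 mM Tris, pH 8.0, incubated 15 min at room temperature, then fluorescence read at 340 nm excitation/450 nm emission. Signal converted to 4-MU dye-equivalent concentration using an on-plate six-point 4-MU standard curve.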
In the case of `CCOC(=O)N1CCN(C(=O)Cc2ccc(-n3c(=S)[nH]c4ccccc4c3=O)cc2)CC1`, the max dye-equivalent concentration is reported as “inactive”. For `Cc1cc(Cl)c(S(=O)(=O)NCCC(=O)O)cc1OCC(N)=O`, the max dye-equivalent concentration was “inactive”. For `COc1ccccc1CNc1ncnc2ccc(-c3c(C)noc3C)cc12`, the max dye-equivalent concentration was “inactive”. With `Cc1ccc2cc3cc(C(=O)N4CCCCCC4)oc3nc2c1` the max dye-equivalent concentration was 12 nM (active). For `O=C(c1ccc2c(c1)OCCO2)C1CCN(S(=O)(=O)c2cccc(F)c2)CC1`, the max dye-equivalent concentration was 12 nM (active). With `c1ccc2sc(SCCSc3nc4ccccc4s3)nc2c1` the max dye-equivalent concentration was “inactive”. With `O=C(Cn1nnc(-c2ccccc2)n1)NCc1ccc2c(c1)OCO2` the max dye-equivalent concentration was “inactive”. With `COc1cccc(NC(=O)Cn2cnc3sc(C)c(S(=O)(=O)N4CCN(C)CC4)c3c2=O)c1` the max dye-equivalent concentration was “inactive”. In the case of `CCNC(=O)CN(c1ccc(C)cc1)S(=O)(=O)c1ccc(SC)cc1`, the max dye-equivalent concentration is reported as “inactive”. In the case of `O=c1[nH]c(=O)c2nc3ccccc3nc2[nH]1`, the max dye-equivalent concentration is reported as 210 nM (active). In the case of `Cc1cc2ccccc2n2c(SCC(=O)N3CCN(C(=O)c4ccco4)CC3)nnc12`, the max dye-equivalent concentration is reported as “inactive”. In the case of `C[C@H](NC(=O)OC(C)(C)C)c1nnc(SCC(N)=O)o1`, the max dye-equivalent concentration is reported as “inactive”. In the case of `O=C(CCc1ccccc1)Nc1cccc(-c2nnc(-c3ccco3)o2)c1`, the max dye-equivalent concentration is reported as “inactive”. With `O=C(OCC(=O)N1CCN(C(=O)c2ccco2)CC1)c1ccccc1Cc1ccccc1` the max dye-equivalent concentration was “inactive”. In the case of `O=C(c1csnn1)N1CCC[C@@]2(CCN(c3cccc(-c4ccccc4)c3)C2)C1`, the max dye-equivalent concentration is reported as “inactive”. In the case of `Cc1cc(C)c2nc3c(c([C@H](O)[C@@H]4CCCCN4)c2c1)CC/C3=C/c1ccc(Cl)cc1`, the max dye-equivalent concentration is reported as “inactive”. For `CC(=O)c1cnc(Nc2nc(C)c3cc(C)ccc3n2)nc1C`, the max dye-equivalent concentration was “inactive”. In the case of `C=CCn1c(C(C)NC(=O)CC)nc2ccccc21` (configuration not stated), the max dye-equivalent concentration is reported as “inactive”. In the case of `O=C(c1ccco1)N1CCN(CC(=O)N(C2CCCCC2)C2CCS(=O)(=O)C2)CC1` (configuration not stated), the max dye-equivalent concentration is reported as “inactive”. In the case of `CCSc1nc(=S)n(CC)c(C)c1C(C)=O`, the max dye-equivalent concentration is reported as “inactive”. With `O=C(NCC(F)(F)F)Nc1nnc(C(F)(F)F)s1` the max dye-equivalent concentration was “inactive”. For `O=C(O)CCCc1ccccc1`, the max dye-equivalent concentration was “inactive”. In the case of `C=CCn1c(C)cc(C(=O)CN2C(=O)c3ccccc3C2=O)c1C`, the max dye-equivalent concentration is reported as “inactive”. For `O=C(NCCCNC(=O)NC1CCCCC1)NC1CCCCC1`, the max dye-equivalent concentration was “inactive”. In the case of `CCOc1cccc(NC(=O)CC#N)c1`, the max dye-equivalent concentration is reported as “inactive”. In the case of `CC(C[N+](C)(C)C)OC(N)=O` (configuration not stated), the max dye-equivalent concentration is reported as “inactive”. With `O=C(COC(=O)c1ccc(Oc2ccccc2)cc1)Nc1nnc(-c2ccccc2)o1` the max dye-equivalent concentration was “inactive”. For `Cn1c(=O)c2c(nc(CN3CCOCC3)n2Cc2ccccc2)n(C)c1=O`, the max dye-equivalent concentration was “inactive”. For `O=C(C1CCN(S(=O)(=O)c2cccs2)CC1)N1CCCCCC1`, the max dye-equivalent concentration was “inactive”. In the case of `CCN(Cc1ccncc1)C(=O)c1cccc(S(=O)(=O)N2CCOCC2)c1`, the max dye-equivalent concentration is reported as “inactive”. In the case of `Cc1ccccc1CSc1nnc(-c2ccccn2)n1N`, the max dye-equivalent concentration is reported as “inactive”. In the case of `Cc1nc(NCc2ccccc2)c(C(N)=O)c2c1COC(C)(C)C2`, the max dye-equivalent concentration is reported as 100 nM (active). In the case of `CCOC(=O)c1[nH]c2ccc(OC)cc2c1NC(=O)CCN1CCN(Cc2ccccc2)CC1`, the max dye-equivalent concentration is reported as 57 nM (active). For `C[C@]1(O)CC[C@H]2[C@H]3CC=C4N5CCN=C5CC[C@@]4(C)[C@H]3CC[C@@]21C`, the max dye-equivalent concentration was “inactive”. For `CCN(CC)CCNC(=O)c1cc(S(C)(=O)=O)ccc1OC`, the max dye-equivalent concentration was 10 nM (active) and the outcome was “inactive”. In the case of `CCOC(=O)c1ccc(NC(=O)CS(=O)(=O)c2cn(CC)c3ccccc23)cc1`, the max dye-equivalent concentration is reported as “inactive”. In the case of `Cc1cc(C)nc(-n2nc(C)cc2NC(=O)c2ccc(Br)o2)n1`, the max dye-equivalent concentration is reported as “inactive”. In the case of `COC(=O)N1CCC[C@@]2(CCN(C(=O)NC(C)C)C2)C1`, the max dye-equivalent concentration is reported as “inactive”. With `COCCCn1c2nc3ccccc3nc2c2c(=O)n(Cc3ccc(Cl)cc3)c(C)nc21` the max dye-equivalent concentration was 320 nM (active). For `Clc1ccc(C=Nc2ccc3c(c2)Cc2ccccc2-3)c(Cl)c1`, the max dye-equivalent concentration was “inactive”. In the case of `Cc1cccn2c(=O)c3cc(C(=O)N4COCC4(C)C)n(C)c3nc12`, the max dye-equivalent concentration is reported as 970 nM (active). With `Fc1ccc2nc(-c3ccccc3)nc(SCc3nnc(-c4ccccc4)o3)c2c1` the max dye-equivalent concentration was 29 nM (active). With `CCOc1ccccc1N(CC(=O)NC1CCCCC1)C(=O)CCCC(=O)Nc1ccccn1` the max dye-equivalent concentration was “inactive”. For `CCCCn1c(SCC(=O)NCCc2ccc(OC)c(OC)c2)nc2c1c(=O)n(C)c(=O)n2C`, the max dye-equivalent concentration was “inactive”. With `C=CCNc1nnc(C)c2ccccc12` the max dye-equivalent concentration was “inactive”. In the case of `NC[C@@H]1O[C@H](O[C@@H]2[C@H](O[C@@H]3O[C@H](CO)[C@@H](COC[C@H]4O[C@@H](CN)[C@@H](O)[C@@H](O)[C@@H]4N)[C@@H]3O)[C@@H](O)[C@@H](N)C[C@H]2N)[C@@H](N)[C@H](O)[C@@H]1O`, the max dye-equivalent concentration is reported as “inactive”. In the case of `Cc1c(S(=O)(=O)O)ccc(N=Nc2c(O)c(C(=O)O)cc3ccccc23)c1Cl`, the max dye-equivalent concentration is reported as 11 nM (active). For `COC(=O)c1ccccc1NC(=O)c1ccccc1NS(C)(=O)=O`, the max dye-equivalent concentration was “inactive”. In the case of `Cc1ccc2c(c1)c1ncnc(N3CCc4ccccc4C3)c1n2C`, the max dye-equivalent concentration is reported as 140 nM (active). For `CC1(C)CC(=O)C=C(NCCCN2CCCC2=O)C1`, the max dye-equivalent concentration was “inactive”. For `CCc1cc(Br)ccc1NC(=O)C1CCCO1` (configuration not stated), the max dye-equivalent concentration was “inactive”. For `Cn1c(SCc2c(F)cccc2Cl)nnc1-c1cnccn1`, the max dye-equivalent concentration was 17 nM (active). For `Cc1cc(C)c2nc(N3CCCC3)c(C#N)cc2c1`, the max dye-equivalent concentration was 130 nM (active). In the case of `Cc1ccc(C(=O)N2CCCCCC2)cc1Br`, the max dye-equivalent concentration is reported as “inactive”. For `O=C(Nc1ccc(S(=O)(=O)N2CCCCC2)cc1)c1cnccn1`, the max dye-equivalent concentration was “inactive”. With `CC(=O)Nc1ccc(-c2nn3c(C)nnc3s2)cc1C` the max dye-equivalent concentration was “inactive”. In the case of `CCc1nc(Nc2ccc3nccnc3c2)c2oc3ccccc3c2n1`, the max dye-equivalent concentration is reported as 55 nM (active). For `Cc1nc2cnc(N3CCN(C)CC3)nc2n(C[C@H]2CCCO2)c1=O`, the max dye-equivalent concentration was 48 nM (active). For `O=c1c2ccccc2nnn1CSc1nc2sc3c(c2c(=O)n1CC1CCCO1)CCC3` (configuration not stated), the max dye-equivalent concentration was “inactive”. With `CCOP1(=O)C=C(C(C)(C)C)OC1c1ccc(F)cc1` (configuration not stated) the max dye-equivalent concentration was “inactive”. With `O=C(Nc1ccc(-c2nnc(-c3ccccc3)o2)cc1)C1CCCO1` (configuration not stated) the max dye-equivalent concentration was “inactive”. With `Cc1ccc(Cn2nnc3c(=O)n(CC(=O)N4CCCCC4)cnc32)cc1` the max dye-equivalent concentration was “inactive”. In the case of `c1cncc(-c2nc(N3CCNCC3)c3ccccc3n2)c1`, the max dye-equivalent concentration is reported as “inactive”. In the case of `O=C(Nc1ccc2c(c1)OCCO2)c1ccncc1`, the max dye-equivalent concentration is reported as “inactive”. In the case of `COc1ccccc1Cc1nc(-c2ccc(C)cc2)no1`, the max dye-equivalent concentration is reported as 16 nM (active). In the case of `CSCCC(NS(=O)(=O)/C=C/c1ccccc1)C(=O)N1CCC(C)CC1` (configuration not stated), the max dye-equivalent concentration is reported as “inactive”. In the case of `CCCCC(=O)N1CC2(C)CN(C(=O)CCCC)CC(C)(C1)C2=O`, the max dye-equivalent concentration is reported as “inactive”. With `O=C(Nc1cccnc1)c1ccc2c(c1)OCO2` the max dye-equivalent concentration was “inactive”. In the case of `COCCCNC(=O)c1ccc2c(c1)ncn2-c1ccccc1OC`, the max dye-equivalent concentration is reported as “inactive”. For `O=C(NCCN1CCOCC1)c1c(F)c(F)c(F)c(F)c1F`, the max dye-equivalent concentration was “inactive”. With `O=C(CSc1nnc(-c2ccccc2)o1)N1CCOCC1` the max dye-equivalent concentration was “inactive”.
